Sampled rows, rich in hits. Any-hit rate of the full collection: about 6.2%.
ATXN2 expr inh: reduces ATXN2 reporter expression in HEK-293 cells. HEK-293 ATXN2-luciferase reporter, luminescence, 24 h. Potency, µM (doses to about 57 µM), usual class: inhibitors. actives 0.72% (n = 360,000). AID 1745845; note: nearly all actives have a fitted effect of over 55% in size
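ATXN2-luciferase reporter cells (luciferase flanked by upstream and downstream ATXN2 gene portions) were treated 24 h at 37 °C with compounds at up to 57 uM. SteadyGlo luminescence gave expression; GF-AFC fluorescence gave viability.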
S2 tox: viability counter-screen for ATXN expression inhibitors; S2 cells (HEK-293 line with an ATXN2-luciferase reporter) viability, CellTiter-Fluor protease fluorescence, 24 h; Potency, µM (highest dose often 56.7 µM), most hits filed as cytotoxic; actives 0.49% (n = 400,000); note: nearly all actives have a fitted effect of over 40% in size
KB-3-1 tox: KB-3-1 parental cell cytotoxicity; KB-3-1 viability, CellTiter-Glo ATP luminescence, 72 h; Potency, µM (series often up to 46.1 µM), actives largely listed as cytotoxic; actives 1.4% (n = 400,000); AID 1347075; note: nearly all actives have a fitted effect of over 60% in size
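Using CellTiter-Glo luminescence, growth of non-resistant KB-3-1 adenocarcinoma cells is assessed 72 h after pin-tool compound addition at 37 °C. Normalized responses across the concentration series yield fitted curves.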
HT1080NT lethal: kills 2HG-producing HT-1080-NT fibrosarcoma cells; actives 1.6% (n = 360,000); Potency, µM (highest dose often 46.1 µM), usual class: cytotoxic; HT-1080-NT fibrosarcoma viability, CellTiter-Glo ATP luminescence, 48 h;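 note: NT is the 2HG producing partner of a matched IDH1 knockdown line; nearly all actives have a fitted effect of over 55% in size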
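HT-1080-NT; 750 cells/well; 5% FBS RPMI; 48 h compound, 37 degrees C; CellTiter-Glo luminescence; curve fitting and curve-class assignment.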
KB-V1 MDR tox: KB-V1 MDR subline cytotoxicity; KB-V1 MDR cells viability, CellTiter-Glo, 72 h; Potency, µM (doses to about 46.1 µM), hits mostly cytotoxic; actives 3.4% (n = 400,000); note: nearly all actives have a fitted effect of over 60% in size
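Cytotoxicity via CellTiter-Glo luminescence after 72 h compound exposure at 37 degrees C. Cells: drug-selected KB-V1 line, DMEM phenol-red free plus 10% FBS. Compounds tested at multiple concentrations; normalized data fitted to concentration-effect curves.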
HT1080 IDH1KD tx: kills HT-1080 cells with IDH1 knockdown | Potency, µM (highest dose often 46.1 µM), hits mostly cytotoxic | actives 2% (n = 360,000) | HT-1080 IDH1 knockdown viability, ATP luminescence, 48 h
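Assay cells: HT-1080 with IDH1 knockdown, 750 per well, RPMI/5% FBS. Exposure: 48 h at 37 °C following 2 h pre-incubation. Read: CellTiter-Glo luminescence; fitted concentration-response, curve class assigned.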
Large screens that a line does not name were inactive. Calls come from the whole dose curve; as a rule, active = well fitted curve in the direction sought with a large enough effect; inconclusive = small, poorly fitted or top-dose-only effect, or another doubt; inactive = no such curve, though single readings can be large; an effect the other way counts as inactive or inconclusive.

O=S(=O)(CC1CS1)c1ccc(Oc2ccccc2)cc1 (stereo not given)	none (no result: S2 tox, KB-3-1 tox, HT1080NT lethal, KB-V1 MDR tox, HT1080 IDH1KD tx)
CCC(c1nnnn1Cc1ccccc1)N1CCC(n2c(=O)[nH]c3ccccc32)CC1 (stereo not given)	ATXN2 expr inh inconclusive, HT1080NT lethal 26µM, KB-V1 MDR tox inconclusive, HT1080 IDH1KD tx inconclusive
CCOP(=O)(OCC)C(C)NC(=O)N(CCCl)N=O (stereo not given)	none (no result: S2 tox, KB-3-1 tox, HT1080NT lethal, KB-V1 MDR tox, HT1080 IDH1KD tx)
COc1ccc(S(=O)(=O)N(C)C[C@H]2OCCCC[C@@H](C)Oc3ccc(N(C)C)cc3C(=O)N([C@H](C)CO)C[C@@H]2C)cc1	S2 tox inconclusive
Cc1ccc(C(=O)c2cn(CC(=O)Nc3ccc(C(C)C)cc3)c3nc(C)ccc3c2=O)cc1	S2 tox inconclusive (no result: HT1080NT lethal, HT1080 IDH1KD tx)
COc1ccc(CN2Cc3cnnn3-c3ccccc3C2C)cc1 (stereo not given)	S2 tox inconclusive, KB-3-1 tox 13µM, KB-V1 MDR tox inconclusive, HT1080 IDH1KD tx inconclusive
COc1ccc(CCN(C)Cc2c(F)cccc2F)cc1OC	KB-V1 MDR tox 12µM
CC(C)C(=O)c1cn(Cc2ccccc2C#N)c2ccccc12	KB-V1 MDR tox inconclusive
Cc1cc(/C=C/c2ccnc3ccccc23)ccc1N(CCCl)CCCl	KB-3-1 tox inconclusive (no result: ATXN2 expr inh, S2 tox, HT1080NT lethal, HT1080 IDH1KD tx)
CCc1nc2ccc(C(=O)N3CCN(C(=O)c4ccco4)CC3)cn2c1N(C)Cc1ccc(OC)cc1	HT1080NT lethal inconclusive
Nc1cc(Cl)c2nonc2c1[N+](=O)[O-]	ATXN2 expr inh inconclusive, S2 tox inconclusive, KB-3-1 tox 16µM, HT1080NT lethal 7.3µM, KB-V1 MDR tox inconclusive, HT1080 IDH1KD tx 12µM
CCCCn1nnnc1C(CCc1ccccc1)N1CCC(n2c(=O)[nH]c3ccccc32)CC1 (stereo not given)	ATXN2 expr inh inconclusive, S2 tox inconclusive, KB-3-1 tox inconclusive, HT1080NT lethal inconclusive, KB-V1 MDR tox 4.1µM, HT1080 IDH1KD tx inconclusive
CCCCn1c(N)c(N(CC(C)C)C(=O)c2cc(Br)c(Br)s2)c(=O)[nH]c1=O	ATXN2 expr inh inconclusive, S2 tox inconclusive, KB-3-1 tox inconclusive
Cc1ccc2c(c1)C1CN(C)CCC1N2C(=O)c1ccccc1NS(=O)(=O)c1cccc(C(F)(F)F)c1 (stereo not given)	HT1080 IDH1KD tx inconclusive
CC(=O)OC1C(=O)OCC23CCC4(C)OC4C2OC2CC(OC(=O)C=CC=CC(=O)OCCC1C)C3(C)C21CO1 (stereo not given)	ATXN2 expr inh inconclusive, S2 tox 0.03µM, KB-3-1 tox 0.18µM, HT1080NT lethal 1.5µM, KB-V1 MDR tox 0.37µM (no result: HT1080 IDH1KD tx)
CC(=O)c1cn(Cc2ccccc2C#N)c2ccccc12	KB-3-1 tox inconclusive, KB-V1 MDR tox 1.8µM, HT1080 IDH1KD tx inconclusive (no result: ATXN2 expr inh)
CO[C@H]1C=C2CCN(C)[C@@H]2[C@@H]2c3cc4c(cc3C(=O)O[C@H]21)OCO4	none (no result: ATXN2 expr inh, KB-3-1 tox, HT1080NT lethal, KB-V1 MDR tox, HT1080 IDH1KD tx)
CC1=C(O)C(=O)C=C2C1=CC=C1[C@@]2(C)CC[C@@]2(C)[C@@H]3C[C@](C)(C(=O)O)CC[C@]3(C)CC[C@]12C	ATXN2 expr inh 2.4µM (no result: S2 tox, KB-3-1 tox, HT1080NT lethal, KB-V1 MDR tox, HT1080 IDH1KD tx)
O=c1c2ccccc2nc(N2CCCC2)n1-c1ccc(Cl)cc1	KB-3-1 tox inconclusive, KB-V1 MDR tox 23µM
CC(O)C1C=CC=CC(=O)OC2CC3OC4C5OC5(C)CCC4(COC(=O)C4OC4(C)C(O)CO1)C2(C)C31CO1 (stereo not given)	ATXN2 expr inh inconclusive, S2 tox 0.0067µM, KB-3-1 tox 0.21µM, HT1080NT lethal inconclusive, KB-V1 MDR tox 10µM (no result: HT1080 IDH1KD tx)
CCCCn1nnnc1C(CCSC)N1CCC(n2c(=O)[nH]c3ccccc32)CC1 (stereo not given)	S2 tox inconclusive, KB-V1 MDR tox inconclusive, HT1080 IDH1KD tx inconclusive
O=[N+]([O-])c1c(Cl)c(Cl)c(Cl)c(Cl)c1Cl	none (no result: HT1080NT lethal, HT1080 IDH1KD tx)
COc1ccc(CCNCc2ccc(F)cc2)cc1OC	ATXN2 expr inh inconclusive
C[C@H]1CN([C@@H](C)CO)C(=O)c2cc(NC(=O)Nc3cccc4ccccc34)ccc2O[C@@H]1CN(C)Cc1ccc(-c2ccccc2)cc1	S2 tox inconclusive, KB-V1 MDR tox inconclusive

Screening data: PubChem, National Center for Advancing Translational Sciences (NCATS)
